Source: PubChem BioAssay
Cy5 interf NS3h = counter-screen for HCV NS3 helicase inhibitors: fluorescence interference | Cy5-dT15 DNA with NS3h; actives lie on both sides; signal over control mean, under 1 quenches | 16,000 compounds, 6% hits | fluorescence interference ratio at 100 µM;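 active = compound fluorescence over control fluorescence at most 0.8, a quencher, or at least a set upper limit, an enhancer; inactive = ratio between 0.8 and the set upper limit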
HCV NS3h FP = blocks HCV NS3 helicase binding to DNA. NS3h Cy5-dT15 DNA binding, fluorescence polarization. inhibition, % at 100 µM. 16,000 compounds, 1.6% hits. AID 687043;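 active = inhibition above the average over every tested compound plus 3 SD, cut at about 40% in these data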
Hits are given with their value. This is a sample that favours compounds with a hit; in the whole collection about 6.9% have one here.

Results for Nc1nc2c(s1)-c1ccccc1CC2 ?
Cy5 interf NS3h: 1.21; HCV NS3h FP: inactive

How did CN(C)c1ccc(/C=N\N2C(=O)/C(=C/c3ccc(N(C)C)cc3)SC2=S)cc1 do in these assays?
Cy5 interf NS3h: inactive; HCV NS3h FP: inactive

Results for COc1cc(/C=C(\C#N)c2nc3ccc(C)cc3[nH]2)cc(OC)c1OC(C)=O ?
Cy5 interf NS3h: inactive; HCV NS3h FP: inactive

Results for O=c1oc(-c2cccc(F)c2)nc2ccc(Cc3ccc4nc(-c5cccc(F)c5)oc(=O)c4c3)cc12 ?
Cy5 interf NS3h: 0.77; HCV NS3h FP: inactive

Results for COCCNC(=O)c1ccc(Cl)c([N+](=O)[O-])c1 ?
Cy5 interf NS3h: inactive; HCV NS3h FP: inactive

Results for Cc1ccc(N2NC(=O)/C(=C\c3cccc([N+](=O)[O-])c3)C2=O)cc1 ?
Cy5 interf NS3h: inactive; HCV NS3h FP: inactive

Results for Nc1ccc(C(=O)NCCNCCNC(=O)c2ccc(N)cc2)cc1 ?
Cy5 interf NS3h: 0.8; HCV NS3h FP: inactive

Results for Cc1c(Br)c(C(F)(F)F)nn1CC(=O)N(C)c1ccccc1 ?
Cy5 interf NS3h: 0.55; HCV NS3h FP: inactive

Results for O=C1OC(/C=C/c2ccccc2)=NC/1=C/c1ccccc1 ?
Cy5 interf NS3h: 0.782; HCV NS3h FP: inactive

What do the screens show for `O=C(NCC1CCCO1)c1cc2nc(-c3ccccc3)cc(-c3ccccc3)n2n1` (stereo not given)?
Cy5 interf NS3h: 0.62; HCV NS3h FP: inactive

What do the screens show for `Cc1cc(/C=C2\C(=O)NC(=S)N(c3ccccc3)C2=O)c(C)n1-c1ccccc1`?
Cy5 interf NS3h: inactive; HCV NS3h FP: inactive

What do the screens show for `CC(C)N1C(=O)/C(=C/c2ccccc2F)SC1=S`?
Cy5 interf NS3h: inactive; HCV NS3h FP: inactive

What do the screens show for `O=C1NC(=S)N(c2ccccc2)C(=O)/C1=C/c1ccc(-c2cccc(Cl)c2Cl)o1`?
Cy5 interf NS3h: inactive; HCV NS3h FP: inactive

How did O=C1N=C2N(CCN3CCOCC3)c3ccccc3N2/C1=C/c1ccccc1[N+](=O)[O-] do in these assays?
Cy5 interf NS3h: inactive; HCV NS3h FP: inactive

Results for O=C1NC(=O)C(=Cc2ccccc2OCc2ccc(F)cc2)C(=O)N1 ?
Cy5 interf NS3h: inactive; HCV NS3h FP: inactive

How did CCOc1ccccc1NC(=O)c1ccc(C)c([N+](=O)[O-])c1 do in these assays?
Cy5 interf NS3h: 0.75; HCV NS3h FP: inactive

How did CC(=O)c1cccc(N2C(=O)C3C4C=CC(C4=C(C)C)C3C2=O)c1 (stereo not given) do in these assays?
Cy5 interf NS3h: inactive; HCV NS3h FP: inactive

How did Cc1ccc(C2=C/C(=C/c3ccc(-c4ccc([N+](=O)[O-])cc4)o3)C(=O)O2)cc1 do in these assays?
Cy5 interf NS3h: inactive; HCV NS3h FP: inactive

What do the screens show for `CCOC(=O)c1sc(NN=C(C#N)C#N)c(C(=O)OCC)c1C`?
Cy5 interf NS3h: 0.56; HCV NS3h FP: inactive

What do the screens show for `O=S1(=O)CCC(Oc2ccc(Br)cc2)C1` (stereo not given)?
Cy5 interf NS3h: inactive; HCV NS3h FP: inactive

How did Cn1cnc2cc(Nc3nnc(-c4ccc(Cl)cc4)c4ccccc34)ccc21 do in these assays?
Cy5 interf NS3h: 0.702; HCV NS3h FP: inactive

What do the screens show for `Cc1nc2c(C)c(-c3ccccc3)[nH]n2c(=O)c1C`?
Cy5 interf NS3h: inactive; HCV NS3h FP: inactive

Results for Cc1ccc(CCC(=O)Nc2ccc(Br)cc2)o1 ?
Cy5 interf NS3h: inactive; HCV NS3h FP: inactive

How did CCOc1ccccc1NC(=O)c1cccc([N+](=O)[O-])c1 do in these assays?
Cy5 interf NS3h: inactive; HCV NS3h FP: inactive

How did O=C(Cc1ccc(Cl)cc1)NCCN1CCOCC1 do in these assays?
Cy5 interf NS3h: inactive; HCV NS3h FP: inactive

How did Nc1ccc(C(=O)Nc2cccc3ccccc23)cc1 do in these assays?
Cy5 interf NS3h: inactive; HCV NS3h FP: inactive

What do the screens show for `COC(=O)c1ccc(C(=O)OC)c(NC(=O)CC(c2ccccc2)c2ccccc2)c1`?
Cy5 interf NS3h: 0.745; HCV NS3h FP: inactive

Results for CCOc1cc(C=C2C(=O)NC(=O)NC2=O)ccc1OCc1ccc(Cl)cc1 ?
Cy5 interf NS3h: 0.4; HCV NS3h FP: inactive

Results for CCOc1ccc(NC(=O)c2ccc(S(=O)(=O)N(C)C)cc2)c([N+](=O)[O-])c1 ?
Cy5 interf NS3h: 0.572; HCV NS3h FP: inactive

How did CC(=O)c1ccc(Oc2ccc([N+](=O)[O-])cc2)cc1 do in these assays?
Cy5 interf NS3h: 0.64; HCV NS3h FP: inactive

Results for O=C1NN(c2ccc(Cl)cc2)C(=O)/C1=C\c1ccc(O)c(O)c1 ?
Cy5 interf NS3h: inactive; HCV NS3h FP: inactive

How did COC(=O)C1=C(C)N(c2ccccc2F)C(=O)/C1=C\c1sccc1C do in these assays?
Cy5 interf NS3h: inactive; HCV NS3h FP: inactive

What do the screens show for `CCOc1ccc(N/C=C\C(=O)c2ccc3c(c2)OCO3)c([N+](=O)[O-])c1`?
Cy5 interf NS3h: inactive; HCV NS3h FP: inactive

What do the screens show for `CC1=NN(C(=O)c2ccc(Cl)cc2)C(O)(c2ccc(Cl)cc2)C1` (stereo not given)?
Cy5 interf NS3h: inactive; HCV NS3h FP: inactive

What do the screens show for `O=C(CSc1nc2ccccc2o1)c1ccc2c(c1)Cc1ccccc1-2`?
Cy5 interf NS3h: 0.64; HCV NS3h FP: inactive

Results for COc1ccc(-c2nc(-c3ccc(O)cc3)[nH]c2-c2ccc(OC)cc2)cc1 ?
Cy5 interf NS3h: 0.73; HCV NS3h FP: inactive

How did CCOc1ccc(N2C(=O)NC(=O)/C(=C/C=C/c3ccco3)C2=O)cc1 do in these assays?
Cy5 interf NS3h: inactive; HCV NS3h FP: inactive

What do the screens show for `CCN1C(=O)/C(=C/c2cccc(OC(=O)c3ccccc3I)c2)SC1=S`?
Cy5 interf NS3h: 0.74; HCV NS3h FP: inactive

Results for O=C(O)CCC(=O)Nc1ccc(NC(=O)CCC(=O)O)cc1 ?
Cy5 interf NS3h: inactive; HCV NS3h FP: inactive

Results for COc1ccc(CCNC(=O)CN(c2cccc([N+](=O)[O-])c2)S(=O)(=O)c2ccccc2)cc1OC ?
Cy5 interf NS3h: inactive; HCV NS3h FP: inactive

Results for c1ccc(Nc2ccc3nc4ccccc4nc3c2)cc1 ?
Cy5 interf NS3h: 0.55; HCV NS3h FP: inactive

What do the screens show for `O=C(CSc1nc2ccc(Br)cc2c(=O)n1-c1ccccc1)NC1CCCC1`?
Cy5 interf NS3h: inactive; HCV NS3h FP: inactive

How did CC1(C)CC(=O)C=C(Nc2ccccc2C#N)C1 do in these assays?
Cy5 interf NS3h: inactive; HCV NS3h FP: inactive

Results for COc1ccc(C(=O)NC(NC(=S)Nc2sc3c(c2C(N)=O)CCCC3)C(Cl)(Cl)Cl)cc1 (stereo not given) ?
Cy5 interf NS3h: inactive; HCV NS3h FP: inactive

Results for CC(C)(C)NC(=O)CSc1ncccn1 ?
Cy5 interf NS3h: inactive; HCV NS3h FP: inactive

Results for CCOC(=O)CC(O)(c1ccccc1)C(F)(F)C(F)F (stereo not given) ?
Cy5 interf NS3h: 0.75; HCV NS3h FP: inactive

Results for CCOc1ccc2c(c1)nc(C)n2CC ?
Cy5 interf NS3h: inactive; HCV NS3h FP: inactive

What do the screens show for `O=C(COc1ccccc1Cl)Nc1c[nH]c(=O)[nH]c1=O`?
Cy5 interf NS3h: 1.3; HCV NS3h FP: inactive

Results for CC1CCN(C(=O)COc2ccc(-c3ccccc3)cc2)CC1 ?
Cy5 interf NS3h: 0.67; HCV NS3h FP: inactive

Results for C=CCOc1ccc(C=C2C(=O)N(C)C(=O)N(C)C2=O)cc1OC ?
Cy5 interf NS3h: inactive; HCV NS3h FP: inactive

How did CC1CCCN(C(=O)c2ccc(Cl)cc2)C1 (stereo not given) do in these assays?
Cy5 interf NS3h: inactive; HCV NS3h FP: inactive

How did Cc1cc(OCc2nc(-c3ccncc3)no2)ccc1Br do in these assays?
Cy5 interf NS3h: inactive; HCV NS3h FP: inactive

Results for CCOc1cc(/C=C2/SC(=O)NC2=O)ccc1OCc1ccc(Cl)cc1 ?
Cy5 interf NS3h: inactive; HCV NS3h FP: inactive

How did COc1ccc(CN2C(=O)NC(=O)/C(=C\C=C\c3ccco3)C2=O)cc1 do in these assays?
Cy5 interf NS3h: inactive; HCV NS3h FP: inactive
